Screens as filed in PubChem BioAssay.
Most compounds without a hit are left out; they make up all but 27% or so of the library.
EphB4 antag – antagonists of human EphB4-ephrin-B2 interaction; EphB4 LBD / TNYL-RAW-Alexa532 peptide, fluorescence polarization; inhibition, % at 7 µM; AID 720; P54760; hit rate 0.15% among 97,000;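 active means inhibition above the screen-wide mean inhibition plus 3 SD, cut at about 15% in these data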;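 further: 0% = DMSO wells and 100% = excess unlabeled TNYL-RAW peptide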
Target sequence (P54760 whole entry, looked up, the tested form may be a part): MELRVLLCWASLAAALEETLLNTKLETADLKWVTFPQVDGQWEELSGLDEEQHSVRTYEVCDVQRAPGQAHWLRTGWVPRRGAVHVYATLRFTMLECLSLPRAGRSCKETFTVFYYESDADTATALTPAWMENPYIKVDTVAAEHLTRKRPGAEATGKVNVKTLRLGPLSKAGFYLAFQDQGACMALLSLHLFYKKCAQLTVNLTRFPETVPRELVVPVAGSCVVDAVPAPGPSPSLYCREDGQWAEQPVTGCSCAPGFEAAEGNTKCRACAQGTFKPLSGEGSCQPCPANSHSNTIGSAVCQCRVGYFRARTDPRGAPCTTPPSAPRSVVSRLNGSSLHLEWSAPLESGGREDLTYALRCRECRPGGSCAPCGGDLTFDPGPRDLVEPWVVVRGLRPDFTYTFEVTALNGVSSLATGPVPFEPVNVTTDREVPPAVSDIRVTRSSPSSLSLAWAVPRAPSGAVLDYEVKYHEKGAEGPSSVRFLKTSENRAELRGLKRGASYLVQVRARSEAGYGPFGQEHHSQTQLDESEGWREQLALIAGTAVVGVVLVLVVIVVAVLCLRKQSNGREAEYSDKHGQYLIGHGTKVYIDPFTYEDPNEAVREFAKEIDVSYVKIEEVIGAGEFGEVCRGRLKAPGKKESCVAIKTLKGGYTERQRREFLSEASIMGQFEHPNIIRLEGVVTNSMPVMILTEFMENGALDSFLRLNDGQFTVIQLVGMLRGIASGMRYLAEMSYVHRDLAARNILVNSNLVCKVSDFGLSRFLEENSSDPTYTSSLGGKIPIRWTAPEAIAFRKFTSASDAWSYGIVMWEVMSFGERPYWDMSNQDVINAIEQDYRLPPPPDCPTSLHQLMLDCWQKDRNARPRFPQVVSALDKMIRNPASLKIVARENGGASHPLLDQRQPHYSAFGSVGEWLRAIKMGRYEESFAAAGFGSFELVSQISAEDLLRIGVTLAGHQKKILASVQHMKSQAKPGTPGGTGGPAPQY
CYP2C9 inh – human CYP2C9 inhibition | hit rate 20% among 96,000 | CYP2C9 Supersomes, luciferin-H conversion, luminescence | inhibition, % at 5 µM | P11712;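 active means blocking of liver enzyme CYP2C9 beyond about 50% at 5 µM, limit read from the data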
CYP2C19 act – increases human CYP2C19 enzyme activity; P33261; recombinant CYP2C19, luciferin-H EGE luminescence; stronger effect = higher value; 0 = fully inhibited enzyme, 1 = untreated enzyme; activation factor at 5 µM; 96,000 tested, under 10 active; AID 1025;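 active means activation factor of at least 2 at 5 µM in the primary screen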;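 further: 0 = wells with 2.5 mM tranylcypromine and 1 = vehicle-only wells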
CYP2C19 inhib – inhibitors of human CYP2C19; P33261; CYP2C19 Supersomes, luciferin-H EGE luminescence, 30 min; inhibition, % at 5 µM; hit rate 21% among 96,000;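 active means CYP2C19 inhibition above a set limit at 5 µM in the primary screen, cut at about 50% in these data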;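 further: plate controls were negative control wells for no effect and 2.5 mM tranylcypromine positive control for full effect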
CYP2C9 activ – activators of human CYP2C9; P11712; hit rate 1.4% among 96,000; recombinant CYP2C9, luciferin-H conversion, luminescence; stronger effect = higher value; factor 1 = untreated enzyme, 0 = blocked; AID 1024; activation factor at 5 µM;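 active means activation factor of 2 or more for CYP2C9 at a 5 µM dose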;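 further: 0 = sulfaphenazole-blocked wells and 1 = vehicle-only wells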
Numbers without * were called inactive; nt = no result shown.

SMILES	EphB4 antag	CYP2C9 inh	CYP2C19 act	CYP2C19 inhib	CYP2C9 activ
CCn1ncc(C2=NOC(C(=O)Nc3cccnc3)C2)c1C (stereo not drawn)	nt	18	0.9	10	0.8
C=CCOC(=O)CN1C(=O)c2ccccc2C1=O	nt	2	0.4	61*	1
COC(=O)c1c(NC(=O)Cc2cccs2)sc(C)c1C	nt	36	0.4	62*	0.6
COc1cccc(N2C(=O)Nc3ccccc3C2(O)C(=O)NCc2ccc3c(c2)OCO3)c1 (stereo not drawn)	nt	9	0.4	61*	0.9
COc1cccc(CNC(=O)Cc2c(C(=O)O)[nH]c3ccccc23)c1	2	52*	1	0	0.5
Cc1cccc(CSc2nnc(-c3ccco3)n2C)c1	1	3	0.6	37	1
O=C(NC1CCCC1)C(c1ccccc1)N(C(=O)c1ccno1)c1cccnc1 (stereo not drawn)	-4	37	0.6	45	0.6
COc1ccccc1-n1cnc2cc(C(=O)NCCCN3CCOCC3)ccc21	nt	27	0.8	18	0.7
O=C(CCn1c(=O)oc2ccccc21)NCc1ccc2c(c1)OCO2	nt	-3	0.7	26	1
O=C(NCc1ccco1)C1CCN(S(=O)(=O)c2cccc3cccnc23)CC1	nt	-39	0.6	38	1.4
O/N=C(\COc1ccccc1O)c1ccccc1	-8	37	0.1	93*	0.6
Cc1cc(C)n2nc(SCCC(=O)NCCc3ccccc3)nc2n1	2	13	0.8	17	0.9
CCCNC(=S)N1CCC(c2nc3cc(C)c(C)cc3[nH]2)CC1	1	16	0.8	23	0.8
Cc1noc(C)c1C(=O)Nc1ccc(F)cc1F	-3	-6	1	3	1.1
COc1ccc(C(=O)Cn2nnc(-c3ccccc3F)n2)cc1	1	-41	0.5	55*	1.4
CC1Cc2ccccc2N1S(=O)(=O)c1cccc(C(=O)NC2CC2)c1 (stereo not drawn)	nt	-70	0.6	36	1.7
COc1ccc2c(c1)nc(N)n2Cc1ccccc1	-2	10	0.1	85*	0.9
COc1cccc(C2=NOC(C(=O)NCC3CCCO3)C2)c1 (stereo not drawn)	8	-70	0.9	11	1.7
O=C(Cn1c(CN2CCCCC2)nc2ccccc2c1=O)NCc1ccco1	-7	75*	0.5	55*	0.3
CC1CC(C)CN(S(=O)(=O)c2ccc(C(=O)NCCCn3ccnc3)cc2)C1 (stereo not drawn)	nt	90*	0.7	32	0.1
O=C(Nc1nc(-c2cccs2)cs1)c1cccc(S(=O)(=O)N2CCCCCC2)c1	3	94*	0.3	72*	0.1
O=C1CCCN1c1ccc(S(=O)(=O)Nc2ccc3c(c2)OCCO3)cc1	9	40	0.6	44	0.6
S=C(NCCSCc1ccc(Cl)c(Cl)c1)Nc1ccccc1	-4	nt	nt	nt	nt
C=CCn1c(SCC(=O)NCCC2=CCCCC2)nc2ccc(Cl)cc2c1=O	2	56*	0.7	29	0.4
COc1ccc(-n2nnnc2SCC(=O)NCCc2ccc(OC)c(OC)c2)cc1	7	40	0.8	16	0.6
SMILES	EphB4 antag	CYP2C9 inh	CYP2C19 act	CYP2C19 inhib	CYP2C9 activ
Fc1ccccc1COc1ccc(/C=N/NC(=S)NCc2ccccc2)cc1	-6	nt	nt	nt	nt
CCOC(=O)c1c(C)n(CCNC(C)=O)c2ccc(O)cc12	1	44	0.4	60*	0.6
COc1ccc(-n2c(SC)nnc2-c2c[nH]c3ccccc23)cc1	2	8	1	-3	0.9
N/C(Cc1ccc(Cl)cc1)=N\OC(=O)c1ccc2ccccc2c1	6	17	1.1	-15	0.8
O=C(CC1(O)C(=O)Nc2ccccc21)c1ccccc1O (stereo not drawn)	-3	16	0.8	15	0.8
CC(C(=O)Nc1ccc(S(=O)(=O)N2CCCC2)cc1)N1CCN(C(=O)c2ccco2)CC1 (stereo not drawn)	7	64*	0.9	13	0.4
COc1ccc(N2CCC(CNC(=O)Nc3ccc(OC)cc3OC)C2)cc1 (stereo not drawn)	-8	36	0.4	62*	0.6
O=C(CSc1nc2ccccc2n1CC(=O)N1CCOCC1)N1CCCC1	-5	nt	nt	nt	nt
CC(Oc1ccccc1)C(=O)Nc1ccc(S(=O)(=O)N2CCOCC2)cc1 (stereo not drawn)	3	44	1	4	0.6
CCn1cc(C(=O)NCCCOC)c(=O)c2cc(S(=O)(=O)N(C)C3CCCCC3)ccc21	-1	76*	0.7	26	0.2
Cc1c(C(=O)OC(C)C)sc(NC(=O)C2CCCO2)c1C(=O)OC(C)C (stereo not drawn)	-4	76*	0.3	69*	0.2
O=c1cc(C(F)(F)F)nc(-c2ccccc2)[nH]1	-5	30	1	0	0.7
